This is an account of results in PubChem BioAssay (NCATS).

Values joined by “and” are separate entries in the source; they are usually repeats but may differ in a detail not shown here. Equal entries are not always repeated. Records with an inconclusive call do not appear. Unmarked numbers belong to inactive results. Active and inactive are the calls of the source. The call rests on the fitted dose curve; in most records, active means well fitted activation curve with a large enough effect; inconclusive means small, poorly fitted or top-dose-only effect; inactive means no such curve, though single readings can be large or run the other way.
Potency means the concentration at half of the fitted maximal effect.

Sequence of Cellular tumor antigen p53 (Homo sapiens) (P04637 whole entry, looked up): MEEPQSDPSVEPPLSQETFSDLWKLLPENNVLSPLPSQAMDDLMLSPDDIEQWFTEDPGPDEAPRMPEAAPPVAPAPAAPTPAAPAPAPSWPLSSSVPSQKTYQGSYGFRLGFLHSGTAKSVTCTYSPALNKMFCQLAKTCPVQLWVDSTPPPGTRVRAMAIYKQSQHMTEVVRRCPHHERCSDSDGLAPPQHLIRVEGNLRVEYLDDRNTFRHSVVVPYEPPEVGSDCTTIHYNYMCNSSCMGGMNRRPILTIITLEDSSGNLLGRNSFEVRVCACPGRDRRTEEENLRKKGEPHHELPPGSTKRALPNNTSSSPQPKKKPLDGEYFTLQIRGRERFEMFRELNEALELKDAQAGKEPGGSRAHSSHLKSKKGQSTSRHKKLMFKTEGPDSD

In this assay the target is Cellular tumor antigen p53 (Homo sapiens) (UniProt P04637). The assay can be described thus: Primary qHTS for small molecule compounds that upregulate eGFP-tagged delta133p53alpha (in N-terminal) cells. (AID 2060322). Further: nearly all actives have a fitted effect of over 75% in size.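 On activation: cells pre-induced with doxycycline then dosed without doxycycline; series mostly up to about 56 µM; 0% = DMSO vehicle and 100% = reference activator.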 To be noted: NCI-H358 eGFP-delta133p53alpha fluorescence, 24 h; activation: active compounds read high. Summed up:
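NCI-H358 cells pre-induced 24 h with 10 ng/ml doxycycline for eGFP-delta133p53alpha, plated dox-free and exposed 24 h at 37C to titrated compounds. Fixed, Hoechst-stained; gated GFP peak intensity by laser scanning cytometry, normalized to DMSO (0%) and 57.5 uM 5-azacytidine (100%).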
As for `Fc1ccc(C(OCCN2CCN(CCCc3ccccc3)CC2)c2ccc(F)cc2)cc1`, the activation is 0.57% and -55.2%.

For `CCOC(=O)c1c(C(C#N)=CN)c2ccc(Cl)c(Cl)c2n1C`, the activation was -1.37%.

On to `Cc1ncc(OC[C@@]2(c3cccc(F)c3)C[C@H]2C(=O)Nc2ccc(F)cn2)c(C)n1`, for which the activation is -13.1%.

For the compound `CN1C(=O)[C@]23CC4C(C)(C)[C@@]5(C[C@@]41CN2CC[C@@]3(C)O)C(=O)Nc1c5ccc2c1OC=CC(C)(C)O2` (some centres undefined), the activation is -19.1%.

For the compound `O=c1[nH]c2ccccc2n1C1CCN(Cc2ccc(-c3[nH]c4cc5ncnc5cc4nc3-c3ccccc3)cc2)CC1`, the activation was 5.59%.

For `COC[C@@H](NC(C)=O)C(=O)NCc1ccccc1`, the activation was -5.83%.

On to `O=C1CC[C@@]2(O)[C@H]3Cc4ccc(O)c5c4[C@@]2(CCN3CC2CC2)[C@H]1O5`, for which the activation is -5.99% and 2.51%.

Consider `COc1ccc(C(=O)c2c(C)n(CCN3CCOCC3)c3ccccc23)cc1`, for which the activation was 1.02%.

Regarding `C[C@]12Cc3cn[nH]c3C[C@@H]1CC[C@@H]1[C@@H]2CC[C@@]2(C)[C@H]1CC[C@]2(C)O`, the activation is -21.8%.

Turning to `CN1CN(c2ccccc2)C2(CCN(CCCC(=O)c3ccc(F)cc3)CC2)C1=O`, the activation is 23.7%.

For `Clc1ccccc1C(c1ccccc1)(c1ccccc1)n1cccn1`, the activation was 8.55%.

For `C[C@]12CC[C@@H]3c4ccc(OC(=O)N(CCCl)CCCl)cc4CC[C@H]3[C@@H]1CC[C@@H]2OP(=O)(O)O`, the activation is -2.49% and -2.33%.

On to `Cc1sc2c(c1C)C(c1ccc(Cl)cc1)=N[C@@H](CC(=O)OC(C)(C)C)c1nnc(C)n1-2`, for which the activation was -35.4% and 15.6%.

`O=S(=O)(CC1CS1)c1ccc(Oc2ccccc2)cc1` (centres undefined): the activation is -10.4%.

On to `COCC1(CO)C(=O)C2CCN1CC2` (centres undefined), for which the activation is -22.4%.

Consider `C[C@]12CCC(=O)C(O)=C1CC[C@@H]1[C@@H]2CC[C@]2(C)C(=O)CC[C@@H]12`, for which the activation was 6.69%.

`CCCC[N+]1(C)[C@H]2CC(OC(=O)[C@H](CO)c3ccccc3)C[C@H]1[C@H]1O[C@H]12` (some centres undefined): the activation is -13.2%.

Regarding `CC1=C(O)C(=O)C=C2C1=CC=C1[C@@]2(C)CC[C@@]2(C)[C@@H]3C[C@](C)(C(=O)O)CC[C@]3(C)CC[C@]12C`, the Potency was 17200 nM (active).

Turning to `COc1cccc2c1C(=O)c1c(O)c3c(c(O)c1C2=O)C[C@@](O)(C(=O)CO)CC3OC1CC(N2CCOC(OC)C2)C(O)C(C)O1` (some centres undefined), the Potency was 27.6 nM (active).

`Cc1sc2c(c1C)C(c1ccc(Cl)cc1)=NC(CC(N)=O)c1nnc(C)n1-2` (centres undefined): the activation is -1.12%.

Turning to `C[C@@H]1C[C@@H]([C@H](O)CC2CC(=O)NC(=O)C2)C(=O)[C@@H](C)C1`, the Potency is 4.37 µM (active) and 968 nM (active).

For the compound `N=c1c2c(-c3ccccc3)c(-c3ccccc3)n(Cc3ccccc3)c2ncn1C1CCC(O)CC1` (centres undefined), the activation was 11.7%.

Regarding `CN1[C@H]2CC(O)C[C@H]1[C@H]1O[C@H]12` (some centres undefined), the activation was -21%.

Regarding `c1cncc(OC[C@@H]2CCN2)c1`, the activation is -4.3%.

Turning to `c1ccc2c(CN3CCNCC3)cccc2c1`, the activation was 12.1%.

Consider `C[C@@H]1CC[C@H]2[C@@H](C)C(=O)O[C@@H]3O[C@@]4(C)CC[C@@H]1[C@]32OO4`, for which the activation is 0%.

`O=C(C[C@@H]1NCCC[C@H]1O)Cn1cnc2ccccc2c1=O`: the Potency is 239 nM (active).

In the case of `C[C@]12CC[C@@H]3[C@@H](CCC4=CC(=O)CC[C@@H]43)[C@@H]1CC[C@@H]2OC(=O)CCc1ccccc1`, the activation is 7.88%.

Regarding `CCC(C)/C=C(C)/C=C/C1=CC2=C(Cl)C(=O)C(C)(OC(C)=O)C(=O)C2=CO1` (centres undefined), the activation was -16%.

As for `CC(=O)OCC1=C(C(=O)O)N2C(=O)[C@@H](N)[C@H]2SC1`, the activation was 19.8% and -5.67%.

On to `CN[C@@H]1Cc2cccc3[nH]c(=O)n(c23)C1`, for which the activation was 31.7%.

For the compound `CN(C)CCN(C)CCc1ccc(Cl)c(Cl)c1`, the activation is 12%.

Turning to `COC1(CS(=O)c2ccccc2)CCN(CCc2c[nH]c3ccc(F)cc23)CC1` (centres undefined), the activation was -25%.

Turning to `O=S(=O)(F)Cc1ccccc1`, the activation was 5.78%.

As to `COc1ccc(C(=O)c2c(C)n(CCN3CCOCC3)c3cc(I)ccc23)cc1`, the activation is 27.2%.

For the compound `C[C@](O)(COc1ccc(C#N)cc1)C(=O)Nc1ccc(C#N)c(C(F)(F)F)c1`, the activation is -20%.

In the case of `CC(C)(C)c1cc(C=C(C#N)C#N)cc(Br)c1O`, the activation is 19.6%.

`CCN1C[C@]2(OC(=O)c3ccccc3NC(C)=O)CC[C@H](OC)[C@@]34[C@H]5CC6[C@@H](OC)C[C@](O)(C(C[C@@H]23)[C@@H]14)[C@@]5(O)[C@@H]6OC`: the activation is 24.6%.

Consider `CC(C)OC(=O)c1ccnc2cc(C(OCCN3CCCCC3)c3ccccc3Cl)sc12` (centres undefined), for which the activation was -11.2%.
